Among the test systems are DU-145 prostate; K-562 leukemia; MALME-3M melanoma; MDA-MB-231 breast; RXF 393 renal; SF-268 CNS; SF-295 CNS; SF-539 CNS; UACC-257 melanoma; M14 melanoma; HCT-15 colon; HT29 colon; SNB-75 CNS; SNB-19 CNS; U251 CNS; PC-3 prostate; SK-MEL-5 melanoma; UACC-62 melanoma; LOX IMVI melanoma; SK-MEL-28 melanoma.
Common to all, as to assay: NCI-60 one-dose screen, 48 h (100 = growth as untreated, 0 = no growth, -100 = all killed)
What all share (conditions): 10 µM unless noted

Compounds without any hit were thinned out: in the full panel of roughly 83,000, 20% have a hit.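 Single-concentration screen, 48 h exposure, 96-well plates. Endpoint: percent growth. Below 10 = active.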 Values without a mark were called inactive. Active and inactive are the calls of the source.

As to `CN(CCCNC(=O)CCOCCOCCOCCNC(=O)Cc1ccc2ccc3cccc4ccc1c2c34)CCCNc1cc(-c2ccc3ccccc3c2)nc2ccccc12`, the growth in the assay with DU-145 prostate is -95.8% (active); in the assay on K-562 leukemia it was -88.3% (active); with MALME-3M melanoma, -69.6% (active); with MDA-MB-231 breast, -70.7% (active); in the assay with RXF 393 renal, -37.7% (active); in the assay with SF-268 CNS, -82.9% (active). Further, the growth was -71.1% (active) with SF-295 CNS; -98.6% (active) in the assay on SF-539 CNS; -70% (active) in the assay with UACC-257 melanoma; -89.7% (active) in the assay on M14 melanoma; -77.5% (active) in the assay with HCT-15 colon; -87.6% (active) in the assay with HT29 colon. The growth is -95.7% (active) in the assay with SNB-75 CNS; -95.1% (active) in the assay on SNB-19 CNS; -70.7% (active) with U251 CNS; -93.6% (active) in the assay on PC-3 prostate; -96% (active) in the assay with SK-MEL-5 melanoma; -65.9% (active) in the assay on UACC-62 melanoma. Moreover, the growth in the assay with LOX IMVI melanoma is -43.7% (active); with SK-MEL-28 melanoma it was -94% (active).
With `CC1=C(C(=O)Nc2nc(-c3ccc(Cl)cc3)cs2)[C@H](c2ccc(O)cc2)NC(=O)N1`, the growth in the assay on DU-145 prostate was 98%; with K-562 leukemia, 96.8%; in the assay on MALME-3M melanoma, 99.6%; with MDA-MB-231 breast, 90.2%; with RXF 393 renal it was 104%; in the assay on SF-268 CNS, 87.1%. Also, the growth in the assay on SF-295 CNS was 95.7%; in the assay with SF-539 CNS it was 99.3%; with UACC-257 melanoma, 105%; with M14 melanoma it was 98.1%; in the assay on HCT-15 colon it was 102%; in the assay on HT29 colon, 100%. The growth is 74.3% in the assay on SNB-75 CNS; 107% with SNB-19 CNS; 93.4% in the assay with U251 CNS; 84.4% with PC-3 prostate; 99.8% in the assay with SK-MEL-5 melanoma; 88.8% with UACC-62 melanoma. Further, the growth in the assay on LOX IMVI melanoma is 95.1%; in the assay with SK-MEL-28 melanoma it was 115%.
Take `N#C/C(=C\c1cn(Cc2ccccc2)c2ccccc12)C(=O)Nc1ncc(Cc2ccccc2Cl)s1`: the growth in the assay on DU-145 prostate is 24.3%; with K-562 leukemia, 26.2%; in the assay on MALME-3M melanoma it was -7.28% (active); with MDA-MB-231 breast it was 19.8%; with RXF 393 renal it was 40.8%; in the assay with SF-268 CNS, 64.1%. Also, the growth was 8.89% (active) in the assay on SF-295 CNS; 13.5% in the assay with SF-539 CNS; -38.2% (active) in the assay on UACC-257 melanoma; 38.9% in the assay on M14 melanoma; 35.7% in the assay with HCT-15 colon; 28.2% in the assay on HT29 colon. The growth is -12.7% (active) in the assay on SNB-75 CNS; 72.4% in the assay with SNB-19 CNS; -9.08% (active) in the assay on U251 CNS; 40.6% with PC-3 prostate; 57.6% with SK-MEL-5 melanoma; -40.4% (active) in the assay on UACC-62 melanoma. For the same compound, the growth was 24.7% in the assay with LOX IMVI melanoma and 29.9% in the assay on SK-MEL-28 melanoma.
With `O=C(CCCCCCN1CC(=O)N2[C@H](c3ccc(Br)cc3)c3[nH]c4ccccc4c3C[C@@H]2C1=O)NO`, the growth in the assay with DU-145 prostate is 57.5%; in the assay on K-562 leukemia it was 14.7%; in the assay with MALME-3M melanoma, 20.4%; with MDA-MB-231 breast, 43.7%; in the assay on RXF 393 renal, 42.4%; in the assay with SF-268 CNS, 71.4%. Also, the growth in the assay on SF-295 CNS was 67.2%; in the assay on SF-539 CNS, 43.7%; in the assay with UACC-257 melanoma it was 34.9%; with M14 melanoma it was 46.6%; in the assay on HCT-15 colon, 103%; with HT29 colon, 53%. Further, the growth with SNB-75 CNS was 31.9%; in the assay on SNB-19 CNS, 57.1%; in the assay on U251 CNS, 42.6%; with PC-3 prostate, 39.1%; in the assay with SK-MEL-5 melanoma it was 26%; in the assay on UACC-62 melanoma it was 13.8%. Moreover, the growth was 12.3% with LOX IMVI melanoma and 33.9% with SK-MEL-28 melanoma.
As to `O=C1/C=C/[C@@H](O)[C@@H]2C[C@@H](O)C[C@H]2/C=C/CCC[C@H](CCO)O1`, the growth in the assay with DU-145 prostate was 16.6%; in the assay with K-562 leukemia, 17.7%; in the assay on MALME-3M melanoma it was -11.4% (active); in the assay on MDA-MB-231 breast, -83.1% (active); in the assay with RXF 393 renal it was -7.43% (active); in the assay on SF-268 CNS it was 12.4%. Besides, the growth with SF-295 CNS was 12.1%; with SF-539 CNS it was 31.7%; with UACC-257 melanoma, 27%; in the assay on M14 melanoma, 12.3%; in the assay on HCT-15 colon it was 10%; with HT29 colon it was -2.5% (active). Also, the growth in the assay on SNB-75 CNS was 33.1%; in the assay on SNB-19 CNS, 31.4%; in the assay with U251 CNS, 20.7%; in the assay on PC-3 prostate, 19.6%; in the assay with SK-MEL-5 melanoma, -94.6% (active); in the assay with UACC-62 melanoma, 25.3%. In addition, the growth in the assay with LOX IMVI melanoma is -61.4% (active); with SK-MEL-28 melanoma it was -3.47% (active).
Consider `CC1(C)CC2=C3C=C[C@@H]4[C@@]5(C)CCC(=O)C(C)(C)[C@@H]5CC[C@@]4(C)[C@]3(C)CC[C@@]2(C(=O)O)C[C@H]1O`, for which the growth in the assay on DU-145 prostate is 65%; in the assay on K-562 leukemia, 33.1%; in the assay on MALME-3M melanoma, 3.59% (active); in the assay on MDA-MB-231 breast it was -8.81% (active); in the assay on RXF 393 renal it was 29.1%; in the assay with SF-268 CNS, 32.6%. The growth in the assay with SF-295 CNS is 20.5%; with SF-539 CNS, 34.8%; in the assay with UACC-257 melanoma, 10.5%; in the assay with M14 melanoma it was 17.6%; in the assay with HCT-15 colon it was 6.74% (active); with HT29 colon it was 14%. The growth with SNB-75 CNS was 19.2%; in the assay on SNB-19 CNS it was 32.1%; in the assay on U251 CNS, 22.6%; with PC-3 prostate, 40.4%; with SK-MEL-5 melanoma it was 14%; in the assay on UACC-62 melanoma, 20.6%. Also, the figures for the growth in the assay with LOX IMVI melanoma and in the assay on SK-MEL-28 melanoma were 7.33% (active) and 25%, respectively.
For `COc1ccc(Oc2nc(Nc3ccc(N4CCOCC4)cc3)ncc2NC(=O)Nc2cc(OC)cc(OC)c2)cc1`, the growth was 12.8% in the assay with DU-145 prostate; 19.9% in the assay with K-562 leukemia; 7.76% (active) in the assay on MALME-3M melanoma; 1.79% (active) in the assay on MDA-MB-231 breast; -29.2% (active) in the assay with RXF 393 renal; 34.3% with SF-268 CNS. The growth in the assay with SF-295 CNS was 34.4%; in the assay on SF-539 CNS, -32.5% (active); in the assay with UACC-257 melanoma it was 35.9%; with M14 melanoma it was 21.4%; in the assay with HCT-15 colon it was 82.9%; in the assay with HT29 colon it was -32.8% (active). Moreover, the growth is 53.3% with SNB-75 CNS; 28.3% with SNB-19 CNS; -35.8% (active) with U251 CNS; 11.6% with PC-3 prostate; -32.8% (active) in the assay on SK-MEL-5 melanoma; -8.63% (active) with UACC-62 melanoma. For the same compound, the growth with LOX IMVI melanoma was 24.1%; in the assay on SK-MEL-28 melanoma, 5.33% (active).
`O=C(CN1CCN(c2cc3c(cc2F)c(=O)c(C(=O)O)cn3C2CC2)CC1)N/N=C/c1ccco1`: the growth in the assay on DU-145 prostate is 106%; in the assay with K-562 leukemia, 95%; with MALME-3M melanoma, 92.2%; in the assay on MDA-MB-231 breast, 98.7%; with RXF 393 renal, 112%; in the assay on SF-268 CNS, 93.8%. Also, the growth in the assay on SF-295 CNS is 100%; in the assay on SF-539 CNS, 93.2%; in the assay on UACC-257 melanoma it was 93.9%; in the assay on M14 melanoma, 96.6%; with HCT-15 colon, 102%; in the assay with HT29 colon it was 104%. For the same compound, the growth was 87.9% with SNB-75 CNS; 99.7% with SNB-19 CNS; 96.7% in the assay with U251 CNS; 93.5% in the assay on PC-3 prostate; 94.5% with SK-MEL-5 melanoma; 93.5% in the assay with UACC-62 melanoma. Further, the growth was 90.8% in the assay on LOX IMVI melanoma and 97.9% in the assay on SK-MEL-28 melanoma.

(Values after PubChem BioAssay (NCI).)
